Measurements as given in the supplement of paper PMC10849652.
Of roughly 8,800 targets only a part is listed; those with a hit were picked by preference. About 0.5% of all pairs of compound and target were hits. Values without a mark were called inactive.

compound: NCC(=O)Nc1ccc(-n2nc(C(F)(F)F)cc2-c2ccc3c(ccc4ccccc43)c2)cc1; test: log2 fold change, soluble protein after heating vs DMSO (PISA); higher = thermal stabilisation; K562 lysate, 10 uM; active = over 0.2 and 3.5 SD of the protein, either way, in both replicates (recomputed)
Procedure, shortened: (§1)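 K562 pellets were dounce-homogenised in PBS pH 7.4 containing 1 mM MgCl2, and the crude extract, at 1 mg/mL protein, was exposed to 10 μM compound for 30 min. Aliquots were heated for 3 min across 48°C-58°C, pooled, brought to 0.5% NP-40 at 4°C and spun at 21,000xg for 90 min, with the supernatant taken as soluble protein. TMTpro 16plex LC-MS/MS with equalised channel sums quantified that protein. Values are log-two fold changes in thermal stability relative to solvent controls, taken from duplicates.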

UniProt Q96S55, sequence (Q96S55 whole entry, looked up): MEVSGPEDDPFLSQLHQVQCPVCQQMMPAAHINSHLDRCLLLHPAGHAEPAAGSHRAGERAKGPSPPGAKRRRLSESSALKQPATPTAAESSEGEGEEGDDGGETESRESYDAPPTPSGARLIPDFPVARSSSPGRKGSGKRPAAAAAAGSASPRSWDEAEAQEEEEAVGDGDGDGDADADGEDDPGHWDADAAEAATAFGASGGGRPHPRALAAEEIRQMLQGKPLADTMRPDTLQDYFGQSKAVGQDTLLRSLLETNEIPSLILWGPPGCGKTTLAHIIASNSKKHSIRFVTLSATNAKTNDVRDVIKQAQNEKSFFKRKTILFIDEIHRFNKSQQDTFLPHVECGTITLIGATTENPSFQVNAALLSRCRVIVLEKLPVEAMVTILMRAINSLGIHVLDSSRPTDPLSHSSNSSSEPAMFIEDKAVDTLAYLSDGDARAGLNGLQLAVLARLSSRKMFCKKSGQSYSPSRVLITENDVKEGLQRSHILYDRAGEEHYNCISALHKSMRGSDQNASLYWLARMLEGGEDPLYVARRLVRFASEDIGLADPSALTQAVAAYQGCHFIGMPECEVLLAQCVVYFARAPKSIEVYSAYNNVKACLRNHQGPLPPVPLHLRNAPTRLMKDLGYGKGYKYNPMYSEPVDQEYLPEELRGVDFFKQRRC
UniProt Q9Y2X9, sequence (Q9Y2X9 whole entry, looked up): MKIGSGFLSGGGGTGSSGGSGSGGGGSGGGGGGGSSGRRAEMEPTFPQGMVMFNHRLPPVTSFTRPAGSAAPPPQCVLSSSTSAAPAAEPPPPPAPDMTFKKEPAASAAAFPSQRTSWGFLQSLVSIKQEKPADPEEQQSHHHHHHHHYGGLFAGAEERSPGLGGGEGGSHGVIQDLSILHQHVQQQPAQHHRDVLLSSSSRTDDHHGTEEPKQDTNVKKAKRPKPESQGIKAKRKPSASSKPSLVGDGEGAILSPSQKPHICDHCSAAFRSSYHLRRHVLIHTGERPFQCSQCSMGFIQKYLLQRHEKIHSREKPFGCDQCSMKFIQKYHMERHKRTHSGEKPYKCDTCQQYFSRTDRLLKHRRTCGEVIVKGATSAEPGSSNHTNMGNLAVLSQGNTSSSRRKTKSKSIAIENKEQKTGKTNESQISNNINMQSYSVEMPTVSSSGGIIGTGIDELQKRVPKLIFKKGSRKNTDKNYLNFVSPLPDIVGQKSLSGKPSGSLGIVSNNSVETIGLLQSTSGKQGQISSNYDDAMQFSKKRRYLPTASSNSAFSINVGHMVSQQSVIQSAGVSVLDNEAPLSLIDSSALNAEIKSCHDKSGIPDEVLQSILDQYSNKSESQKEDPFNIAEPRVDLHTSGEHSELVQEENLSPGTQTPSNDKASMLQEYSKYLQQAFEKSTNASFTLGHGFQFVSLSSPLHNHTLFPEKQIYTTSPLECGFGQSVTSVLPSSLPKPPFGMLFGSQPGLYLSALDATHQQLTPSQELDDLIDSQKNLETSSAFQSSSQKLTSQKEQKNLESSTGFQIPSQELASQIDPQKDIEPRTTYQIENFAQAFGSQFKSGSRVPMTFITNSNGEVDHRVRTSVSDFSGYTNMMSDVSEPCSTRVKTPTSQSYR
UniProt P58557, sequence (P58557 whole entry, looked up): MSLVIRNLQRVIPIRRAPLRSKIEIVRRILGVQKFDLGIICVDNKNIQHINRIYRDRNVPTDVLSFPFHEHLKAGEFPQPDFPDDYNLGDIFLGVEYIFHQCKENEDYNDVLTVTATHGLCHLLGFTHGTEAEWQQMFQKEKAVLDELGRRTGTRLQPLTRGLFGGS
UniProt A4D1P6, sequence (A4D1P6 whole entry, looked up): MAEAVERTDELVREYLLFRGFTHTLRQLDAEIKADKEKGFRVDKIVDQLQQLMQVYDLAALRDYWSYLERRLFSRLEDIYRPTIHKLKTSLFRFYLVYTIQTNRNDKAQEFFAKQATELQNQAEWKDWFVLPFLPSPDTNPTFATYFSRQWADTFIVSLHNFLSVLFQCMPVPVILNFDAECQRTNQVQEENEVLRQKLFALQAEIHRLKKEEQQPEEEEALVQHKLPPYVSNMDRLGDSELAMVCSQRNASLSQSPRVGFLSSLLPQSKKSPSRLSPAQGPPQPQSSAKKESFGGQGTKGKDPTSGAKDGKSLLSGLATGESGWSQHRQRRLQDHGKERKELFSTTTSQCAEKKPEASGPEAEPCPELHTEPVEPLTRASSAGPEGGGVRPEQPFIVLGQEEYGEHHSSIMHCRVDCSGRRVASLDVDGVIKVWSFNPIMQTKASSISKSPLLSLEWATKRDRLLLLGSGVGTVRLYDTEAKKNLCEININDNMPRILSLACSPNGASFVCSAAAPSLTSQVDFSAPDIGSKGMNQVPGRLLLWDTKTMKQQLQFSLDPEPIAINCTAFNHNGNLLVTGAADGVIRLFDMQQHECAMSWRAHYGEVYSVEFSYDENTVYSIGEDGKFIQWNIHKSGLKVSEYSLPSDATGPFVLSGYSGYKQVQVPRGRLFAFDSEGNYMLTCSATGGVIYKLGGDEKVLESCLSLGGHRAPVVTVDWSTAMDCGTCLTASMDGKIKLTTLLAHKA
UniProt P49754, sequence (P49754 whole entry, looked up): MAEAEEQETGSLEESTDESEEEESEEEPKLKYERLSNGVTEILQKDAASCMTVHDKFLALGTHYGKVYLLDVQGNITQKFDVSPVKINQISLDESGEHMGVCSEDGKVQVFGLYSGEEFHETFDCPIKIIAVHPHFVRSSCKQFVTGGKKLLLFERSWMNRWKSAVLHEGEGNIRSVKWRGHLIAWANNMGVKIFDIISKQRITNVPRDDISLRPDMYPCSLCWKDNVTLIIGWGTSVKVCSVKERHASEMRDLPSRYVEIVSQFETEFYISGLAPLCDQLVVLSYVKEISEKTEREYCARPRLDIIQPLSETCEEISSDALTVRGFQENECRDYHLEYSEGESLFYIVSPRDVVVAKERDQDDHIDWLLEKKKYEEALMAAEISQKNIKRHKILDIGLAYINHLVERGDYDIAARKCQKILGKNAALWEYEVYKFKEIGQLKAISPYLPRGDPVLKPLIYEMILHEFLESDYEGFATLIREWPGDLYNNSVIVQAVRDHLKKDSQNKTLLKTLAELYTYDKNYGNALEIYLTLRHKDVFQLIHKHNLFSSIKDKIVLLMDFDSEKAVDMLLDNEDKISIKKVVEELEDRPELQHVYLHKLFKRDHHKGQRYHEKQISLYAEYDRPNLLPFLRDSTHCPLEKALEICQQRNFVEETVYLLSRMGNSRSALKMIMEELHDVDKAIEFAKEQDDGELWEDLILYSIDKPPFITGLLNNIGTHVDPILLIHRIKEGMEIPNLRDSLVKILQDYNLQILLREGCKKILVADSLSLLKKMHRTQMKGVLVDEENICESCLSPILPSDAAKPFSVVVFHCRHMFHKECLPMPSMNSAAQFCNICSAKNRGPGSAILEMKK
UniProt P15498, sequence (P15498 whole entry, looked up): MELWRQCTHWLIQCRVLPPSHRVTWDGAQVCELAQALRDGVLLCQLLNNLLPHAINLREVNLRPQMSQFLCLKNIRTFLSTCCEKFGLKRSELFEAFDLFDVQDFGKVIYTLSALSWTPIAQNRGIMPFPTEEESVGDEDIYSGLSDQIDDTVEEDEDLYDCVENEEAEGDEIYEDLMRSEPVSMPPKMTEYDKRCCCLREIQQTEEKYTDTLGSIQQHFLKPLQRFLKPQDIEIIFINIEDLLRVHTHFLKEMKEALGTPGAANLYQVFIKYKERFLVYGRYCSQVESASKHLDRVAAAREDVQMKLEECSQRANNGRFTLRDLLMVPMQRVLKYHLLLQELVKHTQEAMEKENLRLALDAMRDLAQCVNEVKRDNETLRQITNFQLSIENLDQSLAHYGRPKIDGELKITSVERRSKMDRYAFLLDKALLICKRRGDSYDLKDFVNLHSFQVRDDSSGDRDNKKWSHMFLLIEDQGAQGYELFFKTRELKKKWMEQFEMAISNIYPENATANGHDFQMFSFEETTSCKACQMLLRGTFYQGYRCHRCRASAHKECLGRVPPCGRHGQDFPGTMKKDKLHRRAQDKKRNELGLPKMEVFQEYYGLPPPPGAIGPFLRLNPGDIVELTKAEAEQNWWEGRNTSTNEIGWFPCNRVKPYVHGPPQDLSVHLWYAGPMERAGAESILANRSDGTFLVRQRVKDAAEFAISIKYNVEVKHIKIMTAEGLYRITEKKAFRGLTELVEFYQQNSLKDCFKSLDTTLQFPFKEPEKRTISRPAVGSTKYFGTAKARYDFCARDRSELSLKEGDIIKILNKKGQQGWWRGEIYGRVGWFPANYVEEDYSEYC
UniProt P50552, sequence (P50552 whole entry, looked up): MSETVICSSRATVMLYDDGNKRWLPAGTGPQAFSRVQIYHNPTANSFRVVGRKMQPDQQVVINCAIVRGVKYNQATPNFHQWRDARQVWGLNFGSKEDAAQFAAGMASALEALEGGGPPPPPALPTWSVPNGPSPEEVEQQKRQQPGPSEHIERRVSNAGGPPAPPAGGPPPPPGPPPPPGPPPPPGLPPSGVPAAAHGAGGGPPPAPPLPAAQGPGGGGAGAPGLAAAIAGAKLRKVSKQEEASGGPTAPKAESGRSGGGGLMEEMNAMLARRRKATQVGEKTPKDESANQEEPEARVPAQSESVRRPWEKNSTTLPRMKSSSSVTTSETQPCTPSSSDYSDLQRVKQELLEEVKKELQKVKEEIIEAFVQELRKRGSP
UniProt Q9BRT2, sequence (Q9BRT2 whole entry, looked up): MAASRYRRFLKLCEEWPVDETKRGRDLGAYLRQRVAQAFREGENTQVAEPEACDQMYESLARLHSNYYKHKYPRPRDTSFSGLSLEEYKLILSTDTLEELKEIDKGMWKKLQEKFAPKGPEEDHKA
UniProt Q9UL40, sequence (Q9UL40 whole entry, looked up): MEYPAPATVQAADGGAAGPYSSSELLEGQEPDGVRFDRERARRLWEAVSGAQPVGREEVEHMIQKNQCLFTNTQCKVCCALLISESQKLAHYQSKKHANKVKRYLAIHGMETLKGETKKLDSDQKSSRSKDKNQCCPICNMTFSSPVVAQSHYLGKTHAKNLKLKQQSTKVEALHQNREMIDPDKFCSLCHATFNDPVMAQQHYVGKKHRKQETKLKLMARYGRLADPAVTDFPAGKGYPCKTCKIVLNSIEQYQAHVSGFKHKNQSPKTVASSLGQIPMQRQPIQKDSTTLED

Row | Target | log2 fold change
1 | YBEY (UniProt P58557) | 0.035
2 | ZNF598 isoform 3 (UniProt Q86UK7) | 0.01
3 | ZNHIT6 (UniProt Q9NWK9) | 0.001
4 | VTN (UniProt P04004) | 0.126
5 | WDR36 (UniProt Q8NI36) | -0.051
6 | VCPIP1 (UniProt Q96JH7) | 0.007
7 | VPS41 (UniProt P49754) | -0.025
8 | VASP (UniProt P50552) | 0.035
9 | YRDC (UniProt Q86U90) | 0.024
10 | WRNIP1 (UniProt Q96S55) | -0.011
11 | ZDHHC17 (UniProt Q8IUH5) | 0.065
12 | YDJC (UniProt A8MPS7) | 0.048
13 | VAV1 (UniProt P15498) | -0.003
14 | UTP18 (UniProt Q9Y5J1) | 0.045
15 | WDR91 (UniProt A4D1P6) | -0.045
16 | ZZEF1 (UniProt O43149) | 0.02
17 | USP34 (UniProt Q70CQ2) | 0.005
18 | UNKL (UniProt E9PDK2) | -0.336
19 | UQCC2 (UniProt Q9BRT2) | -0.019

compound: O=C(CCCCCCC(=O)Nc1ccccc1)NO [vorinostat]; test: as above
Procedure, shortened: as §1

Row | Target | log2 fold change
20 | YBEY (UniProt P58557) | -0.136
21 | WAS (UniProt P42768) | -0.07
22 | ZNF598 isoform 3 (UniProt Q86UK7) | -0.338 (active)
23 | UNC13A (UniProt Q9UPW8) | -0.485
24 | ZNHIT6 (UniProt Q9NWK9) | -0.218 (active)
25 | VTN (UniProt P04004) | -0.07
26 | WDR36 (UniProt Q8NI36) | -0.345 (active)
27 | UTRN isoform 2 (UniProt P46939) | 0.173
28 | VCPIP1 (UniProt Q96JH7) | 0.894 (active)
29 | VPS41 (UniProt P49754) | -0.471 (active)
30 | WAC isoform 5 (UniProt Q9BTA9) | -0.002
31 | VASP (UniProt P50552) | 0.015
32 | ZYG11A (UniProt Q6WRX3) | 0.719 (active)
33 | YRDC (UniProt Q86U90) | -0.424 (active)
34 | ZNF281 (UniProt Q9Y2X9) | -0.403 (active)
35 | WRNIP1 (UniProt Q96S55) | -0.521 (active)
36 | YDJC (UniProt A8MPS7) | -0.443 (active)
37 | VASN (UniProt Q6EMK4) | 0.233
38 | VAV1 (UniProt P15498) | -0.268 (active)
39 | UTP18 (UniProt Q9Y5J1) | -0.078
40 | WDR91 (UniProt A4D1P6) | -0.227 (active)
41 | ZNF346 (UniProt Q9UL40) | 0.137
42 | ZZEF1 (UniProt O43149) | -0.263 (active)
43 | USP34 (UniProt Q70CQ2) | -0.208 (active)
44 | UQCC2 (UniProt Q9BRT2) | 0.121
45 | WIPI1 (UniProt Q5MNZ9) | 0.088

compound: O=C(O)c1ccc2c(c1)nc(Nc1cccc(Cl)c1)c1ccncc12 [silmitasertib]; test: as above
Procedure, shortened: as §1

Row | Target | log2 fold change
46 | YBEY (UniProt P58557) | 0.063
47 | WAS (UniProt P42768) | 0.025
48 | ZNF598 isoform 3 (UniProt Q86UK7) | 0
49 | UNC13A (UniProt Q9UPW8) | 0.078
50 | ZNHIT6 (UniProt Q9NWK9) | -0.041
51 | VTN (UniProt P04004) | -0.076
52 | WDR36 (UniProt Q8NI36) | 0.044
53 | UTRN isoform 2 (UniProt P46939) | -0.144
54 | VCPIP1 (UniProt Q96JH7) | 0.029
55 | VPS41 (UniProt P49754) | 0.004
56 | WAC isoform 5 (UniProt Q9BTA9) | 0.351
57 | VASP (UniProt P50552) | 0.015
58 | ZYG11A (UniProt Q6WRX3) | 0.17
59 | YRDC (UniProt Q86U90) | 0.006
60 | ZNF281 (UniProt Q9Y2X9) | -0.084
61 | WRNIP1 (UniProt Q96S55) | 0
62 | YDJC (UniProt A8MPS7) | 0.023
63 | VASN (UniProt Q6EMK4) | -0.263
64 | VAV1 (UniProt P15498) | 0
65 | UTP18 (UniProt Q9Y5J1) | -0.014
66 | WDR91 (UniProt A4D1P6) | 0.042
67 | ZNF346 (UniProt Q9UL40) | 0.018
68 | ZZEF1 (UniProt O43149) | 0.011
69 | USP34 (UniProt Q70CQ2) | 0.05
70 | UQCC2 (UniProt Q9BRT2) | -0.021
71 | WIPI1 (UniProt Q5MNZ9) | -0.051

compound: O=C1NC(=O)C(c2cnc3ccccn23)=C1c1cn2c3c(cc(F)cc13)CN(C(=O)N1CCCCC1)CC2; test: as above
Procedure, shortened: as §1

Row | Target | log2 fold change
72 | ZNF652 (UniProt Q9Y2D9) | -0.042
73 | ZNF598 isoform 3 (UniProt Q86UK7) | 0.024
74 | ZNHIT6 (UniProt Q9NWK9) | 0.002
75 | VTN (UniProt P04004) | -0.085
76 | WDR36 (UniProt Q8NI36) | 0.028
77 | VCPIP1 (UniProt Q96JH7) | -0.021
78 | VPS41 (UniProt P49754) | -0.018
79 | VASP (UniProt P50552) | 0.01
80 | YRDC (UniProt Q86U90) | -0.017
81 | ZNF281 (UniProt Q9Y2X9) | -0.072
82 | WRNIP1 (UniProt Q96S55) | -0.046
83 | ZDHHC17 (UniProt Q8IUH5) | -0.067
84 | YDJC (UniProt A8MPS7) | -0.051
85 | VAV1 (UniProt P15498) | -0.027
86 | ZSCAN26 (UniProt Q16670) | -0.024
87 | UTP18 (UniProt Q9Y5J1) | 0.029
88 | WDR91 (UniProt A4D1P6) | -0.004
89 | ZNF346 (UniProt Q9UL40) | -0.05
90 | ZZEF1 (UniProt O43149) | 0.012
91 | USP34 (UniProt Q70CQ2) | -0.012
92 | UNKL (UniProt E9PDK2) | 0.003
93 | UQCC2 (UniProt Q9BRT2) | -0.06
94 | WIPI1 (UniProt Q5MNZ9) | 0.026
